Bioassay records from PubChem.
Only some compounds are listed: those with a hit (about 3.5% of all), similar ones and a draw of the others.
MITF inh – MITF inhibitors, primary screen, biochemical, AlphaScreen, human | Microphthalmia-associated transcription factor (Homo sapiens), O75030 | AlphaScreen MITF homodimerization, bead proximity signal | inhibition, % at 2.6 µM | actives 0.91% (n = 650,000) | AID 1259374, 2018; in the data active means inhibition above about 50%;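 further: 0% = vehicle wells with protein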
FBW7 activator – FBW7 E3 ligase activators, primary screen, biochemical, AlphaScreen, human | F-box/WD repeat-containing protein 7 (Homo sapiens), Q969H0 | normalized activity (activation), % at 26.1 µM | AID 1259310, 2017 | actives 0.13% (n = 650,000) | AlphaScreen FBW7–phospho-cyclin E peptide binding, activator screen; in the data active means normalized activity above about 1.9%;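 further: purified mutant Fbw7 with reduced substrate affinity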
Target sequence (Q969H0 whole entry, looked up): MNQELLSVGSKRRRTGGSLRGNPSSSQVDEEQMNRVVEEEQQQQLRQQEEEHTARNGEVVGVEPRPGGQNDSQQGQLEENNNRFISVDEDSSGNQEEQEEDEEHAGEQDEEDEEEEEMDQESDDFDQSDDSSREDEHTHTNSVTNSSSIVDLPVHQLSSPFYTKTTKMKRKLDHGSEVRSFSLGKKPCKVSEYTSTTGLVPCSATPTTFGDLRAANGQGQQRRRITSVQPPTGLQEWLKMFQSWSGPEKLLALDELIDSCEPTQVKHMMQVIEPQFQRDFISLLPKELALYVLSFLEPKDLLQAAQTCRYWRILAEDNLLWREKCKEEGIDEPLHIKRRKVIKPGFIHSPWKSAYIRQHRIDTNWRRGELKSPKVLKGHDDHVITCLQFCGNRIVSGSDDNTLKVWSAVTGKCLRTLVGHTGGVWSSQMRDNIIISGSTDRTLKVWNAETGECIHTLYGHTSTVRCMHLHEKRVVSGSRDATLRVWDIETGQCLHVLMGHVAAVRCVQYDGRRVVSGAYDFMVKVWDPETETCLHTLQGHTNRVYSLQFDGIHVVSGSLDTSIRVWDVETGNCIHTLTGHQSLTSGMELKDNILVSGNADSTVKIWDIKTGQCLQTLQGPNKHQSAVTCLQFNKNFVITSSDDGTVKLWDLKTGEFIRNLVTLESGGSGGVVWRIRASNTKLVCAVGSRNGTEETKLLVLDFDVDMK
TEAD-YAP block – TEAD-YAP interaction inhibition, primary screen, TEAD-YAP interaction inhibitor project, luminescence, HEK-TIYL cells | inhibition, % at 9.12 µM | TEAD-Gal4/YAP UAS-luciferase luminescence | actives 1.4% (n = 640,000) | AID 1259422, 2018; in the data active means inhibition above about 32%;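 further: 0% = median of test compound wells and 100% = reference inhibitor wells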
GPR151 ag – activators of human GPR151, primary screen, cell-based, PathHunter beta-arrestin, luminescence; PathHunter beta-arrestin GPR151 cells; activation, % at 11.2 µM; actives 1% (n = 650,000); AID 1508602, 2020; in the data active means activation above about 4.9%;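 further: 0% = median of compound wells and 100% = cells with positive control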
MITF inh conf – MITF inhibitors, retest of hits, confirmation, biochemical, AlphaScreen, triplicate; shares compounds with MITF inh; AlphaScreen MITF homodimerization, biotin/His-MITF beads; inhibition, % at 2.6 µM; actives 16% (n = 4,700); AID 1259372, 2018;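 active means inhibition above a cutoff derived from the DMSO control wells, cut at about 28% in these data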;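 further: 0% = MITF dimer wells with DMSO only; inhibitors lower the bead chemiluminescence by keeping MITF from dimerizing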
AlphaScreen DR – AlphaScreen optical interference compounds, dose response, counter-screen, biochemical, HTS; IC50, µM; shares compounds with MITF inh; actives 6% (n = 480); AlphaScreen optical interference counterscreen, cell-free; call rule not given here
AlphaScreen intf2 – AlphaScreen optical interference compounds, counter-screen for MITF inhibitor project, biochemical, triplicate | shares compounds with MITF inh | LysRS AlphaScreen counterscreen, signal interference | inhibition, % at 2.6 µM | actives 7.6% (n = 4,700);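 active means inhibition above a cutoff derived from the DMSO control wells, cut at about 30% in these data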
GPR151 conf act – GPR151 activators, triplicate retest, confirmation, cell-based, PathHunter beta-arrestin, luminescence; shares compounds with GPR151 ag; 6,700 tested, under 10 active; activation, % at 11.2 µM; GPR151 PathHunter beta-arrestin cells, 90 min; % of EA-reagent control over plate median; AID 1508609, 2020;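 active means mean percent activation across replicates above the confirmation screen cutoff of 4.91%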
GPR119 counter – GPR119 activators in beta-arrestin cells, counter-screen for GPR151 activator project, cell-based, PathHunter beta-arrestin, luminescence, triplicate. activation, % at 11.2 µM. 90 min; 0 = compound-well median, 100 = enzyme-acceptor control. actives 0.3% (n = 6,700). shares compounds with GPR151 ag;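 active means mean percent activation in the counterscreen above 29.09%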;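 further: counterscreen on off-target GPR119 to flag nonselective hits from the GPR151 activator screen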
Starred values were filed as active, the others as inactive; / = not tested or not shown; ! = repeats disagree.

SMILES	MITF inh	FBW7 activator	TEAD-YAP block	GPR151 ag	GPR151 conf act	GPR119 counter	others
O=c1c2ccccc2nc(/C=C/c2ccccc2)n1-c1ccc(Cl)cc1	-19	0	12	4.9*	0	-6
CN(C)[C@@H]1C(=O)C(C(N)=O)=C(O)[C@@]2(O)C(=O)C3=C(O)c4c(O)cccc4[C@@](C)(O)[C@H]3[C@H](O)[C@@H]12	64*	0	-2	7.4*!	0	0	MITF inh conf=62*;AlphaScreen DR=4.4*!;AlphaScreen intf2=31*!
O=c1c2ccccc2nc(/C=C/c2ccccc2)n1-c1ccccc1	6	0	-4	0	/	/
Cc1c(C(=O)c2ccc3ccccc3c2)c2cccc3c2n1[C@H](CN1CCOCC1)CO3	10	1	/	5.4*	1	-9
O=C(CN1C2CCC1CC(O)(c1ccccc1F)C2)NC1CCCC1 (centres undefined)	17	0	-5	1	/	/
CCOC(=O)C1C2NC(=S)N(c3ccccc3)C1(C)Oc1ccccc12 (centres undefined)	24	0	-4	1	/	/
O=C(CN1CCN(C(=O)COc2ccc(Cl)cc2Cl)CC1)c1cccs1	44	0	-5	1	/	/
CCCCCC(=O)N1c2ccc(C)cc2C2CN(C)CCC21 (centres undefined)	4	0	9	-1	/	/
CC1=NCCc2c1[nH]c1cc(O)ccc21	-3	0	6	5.0*!	3	1
CC(=O)Nc1ccc(S(=O)(=O)N2CC3CC(C2)c2cccc(=O)n2C3)cc1 (centres undefined)	-10	0	-8	1	/	/
CN(C)CCNc1ccc([N+](=O)[O-])c2cnccc12	8	0	26	0	/	/
CC(=O)ON1C(=O)C2C(C1=O)C1(Cl)C(Cl)=C(Cl)C2(Cl)C1(Cl)Cl (centres undefined)	12	1	0	1	/	/
Cc1ccc(OCC(=O)N2CCN(C3CCCCCC3)CC2)cc1	39	0	-5	-1	/	/
C=CCOC(=O)C1C2NC(=S)N(c3cccc(Cl)c3)C1(C)Oc1ccccc12 (centres undefined)	-4	0	-7	10.0*	0	2
O=c1cccc2n1CC1CC2CN(C(=S)Nc2ccccc2)C1 (centres undefined)	4	1	10	-2	/	/
CCN(Cc1ccccc1)C(=O)C(Cl)(Cl)Cl	2	0	5	6.0*	-1	2
C[C@]12CCC(=O)C=C1CC[C@@H]1[C@@H]2CC[C@]2(C)C(=O)CC[C@@H]12	2	1	-6	-1	/	/
COc1ccc2nc(N3CCC(NC(C)Cc4cccs4)CC3)nc(C)c2c1 (centres undefined)	-6	1	4	0	/	/
CCCCC/C=C\C/C=C\C/C=C\C/C=C\CCCC(=O)NCCc1c[nH]c2ccc(O)cc12	-2	/	/	0	/	/
CC(C)C(=O)Nc1ccc(S(=O)(=O)N2CC3CC(C2)c2cccc(=O)n2C3)cc1 (centres undefined)	8	0	2	13*	0	9
C1CCC(N2CCN(C3CC4CCC3C4)CC2)C1 (centres undefined)	67*	0	-4	1	/	/	MITF inh conf=-2;AlphaScreen intf2=1
CCOc1ccc(-n2c(/C=C/c3ccccc3)nc3ccccc3c2=O)cc1	-4	0	13	6.9*	0	-6
CCN1CC2(COC)CC[C@H](O)C34C5C[C@@H]6C(OC)C[C@@](O)(C5[C@H]6OC(C)=O)[C@@H](CC23)[C@@H]14 (some centres undefined)	-1	0	3	5.4*	0	8
CCCCNC(=O)N1c2ccc(C)cc2C2CN(C)CCC21 (centres undefined)	-2	0	5	5.9*	-1	6
COc1ccc(CCNC2C3CC4CC(C3)CC2C4)cc1OC (centres undefined)	4	0	8	1	/	/
SMILES	MITF inh	FBW7 activator	TEAD-YAP block	GPR151 ag	GPR151 conf act	GPR119 counter	others
COc1ccc(CC2NCCc3cc(OC)c(OC)cc32)cc1OC (centres undefined)	84*	0	-1	-1	/	/	MITF inh conf=101*;AlphaScreen DR=3.4*;AlphaScreen intf2=4
Cc1c(N=Nc2c(O)[nH]c(=S)[nH]c2=O)c(=O)n(-c2ccccc2)n1C	92*	0	-9	15*	1	4	MITF inh conf=36*;AlphaScreen intf2=100*
COc1ccc(C2(CN)CCCC2)cc1	0	0	1	0	/	/
CCOc1ccc(CN2CCN(CC(C)(C)C)C(CCO)C2)cc1 (centres undefined)	-11	0	4	-1	/	/
O=C(Cc1ccccc1)N1CCN(C2CC3CCC2C3)CC1 (centres undefined)	24	0	-4	-1	/	/
COc1ccc(C(CN(C)C)C2(O)CCCCC2)cc1 (centres undefined)	4	0	4	8.7*!	0	5
COc1cccc(-n2c(/C=C/c3ccccc3F)nc3ccccc3c2=O)c1	7	0	-3	0	/	/
CSc1ccc(CN2CCN(Cc3ccc(F)cc3)CC2)cc1	78*	0	10	5.2*	0	-5	MITF inh conf=3;AlphaScreen intf2=0
COc1cc(OC)cc(C(=O)NC(=S)N2CC3CC(C2)c2cccc(=O)n2C3)c1 (centres undefined)	-3	0	1	7.5*	-1	2
CN(C)[C@@H]1C(=O)C(C(N)=O)=C(O)[C@@]2(O)C(=O)C3=C(O)c4c(O)ccc(Cl)c4[C@@](C)(O)[C@H]3C[C@@H]12	-5	0	-13	-1	/	/
CC12C=CC(=O)C=C1CCC1C2CCC2(C)C(=O)CCC12 (centres undefined)	7	0	-16	5.1*	0	-6
